Among the data in PMC7862700, “An all-to-all approach to the identification of sequence-specific readers for epigenetic DNA modifications on cytosine” are binding signal values, retold here.

Assay in all cases: DAPPL (digital affinity profiling via proximity ligation, sequencing); 10 mM Tris-HCl pH 7.5, 50 mM NaCl, 1 mM DTT, 4% glycerol, room temperature, 30 min; GST-TFs on glutathione beads, 16-mer random dsDNA library, 0.1% formaldehyde crosslink after washing; high values mean tight binding
What all share (details): protein: recombinant; tags: N-terminal GST; dsDNA, one strand shown

The target in test [1] is T1, FEV (Homo sapiens, UniProt Q99581 1-238).
T1 sequence: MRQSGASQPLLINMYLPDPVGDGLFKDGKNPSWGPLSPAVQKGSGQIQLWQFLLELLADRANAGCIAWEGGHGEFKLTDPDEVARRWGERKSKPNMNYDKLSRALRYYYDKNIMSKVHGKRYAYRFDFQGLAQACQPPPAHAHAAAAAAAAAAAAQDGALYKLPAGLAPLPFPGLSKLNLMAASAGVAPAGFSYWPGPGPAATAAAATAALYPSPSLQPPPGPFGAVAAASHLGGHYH
In outline:
(§1)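 Binding signal is given per hexamer as its read frequency for a factor divided by its frequency in the tag-only sample. GST-fused human transcription factors were expressed in yeast, captured on glutathione beads, barcoded with DNA and pooled with that sample, then incubated with 200 nmole of a 16-mer random double-stranded DNA library in Tris/NaCl/DTT/glycerol buffer for 30 min at room temperature. The pools were then washed, crosslinked, proximity-ligated, amplified by PCR and sequenced on an Illumina NextSeq500.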

For test [2], the target named is ELF4 (Homo sapiens, UniProt Q99607 1-663). A digest of the protocol:
as §1

Test [3] has as its target T2, ELK4 (Homo sapiens, UniProt P28324-2 1-405).
T2 sequence: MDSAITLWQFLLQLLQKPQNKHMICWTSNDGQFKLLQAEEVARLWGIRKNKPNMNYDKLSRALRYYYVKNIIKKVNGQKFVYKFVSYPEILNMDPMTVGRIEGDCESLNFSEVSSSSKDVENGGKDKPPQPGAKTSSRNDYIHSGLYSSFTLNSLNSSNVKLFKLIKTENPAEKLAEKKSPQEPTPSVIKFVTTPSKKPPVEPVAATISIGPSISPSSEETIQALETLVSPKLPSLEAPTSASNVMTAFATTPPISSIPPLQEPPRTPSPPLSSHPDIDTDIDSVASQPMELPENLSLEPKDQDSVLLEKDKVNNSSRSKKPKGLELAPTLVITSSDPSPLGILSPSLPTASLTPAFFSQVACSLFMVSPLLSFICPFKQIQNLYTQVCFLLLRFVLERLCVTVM
A digest of the protocol:
as §1

The target of test [4] is T3, GABPA (Homo sapiens, UniProt Q06546 1-454).
T3 sequence: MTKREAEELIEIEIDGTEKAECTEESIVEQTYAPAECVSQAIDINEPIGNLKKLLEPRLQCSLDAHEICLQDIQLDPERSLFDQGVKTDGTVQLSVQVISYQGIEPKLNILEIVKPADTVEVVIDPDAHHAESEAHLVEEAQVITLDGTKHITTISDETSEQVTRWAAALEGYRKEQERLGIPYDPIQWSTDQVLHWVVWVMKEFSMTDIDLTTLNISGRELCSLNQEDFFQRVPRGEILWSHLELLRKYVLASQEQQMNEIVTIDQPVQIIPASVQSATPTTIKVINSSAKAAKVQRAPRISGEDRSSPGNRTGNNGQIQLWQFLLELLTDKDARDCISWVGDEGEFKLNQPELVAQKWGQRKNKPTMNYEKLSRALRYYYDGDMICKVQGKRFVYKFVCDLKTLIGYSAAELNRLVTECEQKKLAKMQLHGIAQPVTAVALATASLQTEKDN
A digest of the protocol:
as §1

Test [5] concerns the target ELF1 (Homo sapiens, UniProt P32519 1-619). A digest of the protocol: as §1
Test [6] has as its target SPI1 (Homo sapiens, UniProt P17947 1-270). In outline: as §1
The target of test [7] is T4, ETV2 (Homo sapiens, UniProt O00321 1-342).
T4 sequence: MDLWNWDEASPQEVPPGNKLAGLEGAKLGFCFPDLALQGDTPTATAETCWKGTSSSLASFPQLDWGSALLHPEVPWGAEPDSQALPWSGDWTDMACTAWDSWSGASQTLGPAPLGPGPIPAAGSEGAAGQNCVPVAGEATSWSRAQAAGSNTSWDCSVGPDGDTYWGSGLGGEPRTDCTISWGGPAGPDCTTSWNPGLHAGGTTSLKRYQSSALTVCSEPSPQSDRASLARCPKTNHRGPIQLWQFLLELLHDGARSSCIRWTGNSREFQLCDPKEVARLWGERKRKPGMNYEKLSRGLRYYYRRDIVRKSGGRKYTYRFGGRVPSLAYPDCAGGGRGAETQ
In outline:
as §1

The target of test [8] is T5, SPDEF (Homo sapiens, UniProt O95238 1-335).
T5 sequence: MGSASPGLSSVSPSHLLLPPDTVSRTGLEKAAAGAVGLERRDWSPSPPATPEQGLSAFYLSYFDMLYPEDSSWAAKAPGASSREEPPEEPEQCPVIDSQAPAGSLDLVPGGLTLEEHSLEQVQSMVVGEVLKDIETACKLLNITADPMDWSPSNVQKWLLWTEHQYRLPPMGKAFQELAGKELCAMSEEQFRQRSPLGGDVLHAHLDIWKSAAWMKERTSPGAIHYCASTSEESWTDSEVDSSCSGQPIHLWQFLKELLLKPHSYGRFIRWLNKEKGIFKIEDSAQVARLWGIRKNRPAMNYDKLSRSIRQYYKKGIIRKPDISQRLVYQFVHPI
A digest of the protocol:
as §1

Test [9] has as its target T6, ETV7 (Homo sapiens, UniProt Q9Y603 1-341).
T6 sequence: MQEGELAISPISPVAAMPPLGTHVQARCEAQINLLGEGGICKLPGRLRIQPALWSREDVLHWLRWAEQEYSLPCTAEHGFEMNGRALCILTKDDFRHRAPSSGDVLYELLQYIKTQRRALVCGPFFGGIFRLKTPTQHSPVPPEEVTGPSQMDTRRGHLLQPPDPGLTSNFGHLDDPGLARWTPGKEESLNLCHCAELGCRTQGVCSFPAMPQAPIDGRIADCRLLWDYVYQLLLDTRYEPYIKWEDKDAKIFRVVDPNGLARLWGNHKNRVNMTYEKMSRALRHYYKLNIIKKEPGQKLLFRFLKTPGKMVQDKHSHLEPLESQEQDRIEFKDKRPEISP
A digest of the protocol:
as §1

Test [10] has as its target T7, ETV3 (Homo sapiens, UniProt P41162-2 1-143).
T7 sequence: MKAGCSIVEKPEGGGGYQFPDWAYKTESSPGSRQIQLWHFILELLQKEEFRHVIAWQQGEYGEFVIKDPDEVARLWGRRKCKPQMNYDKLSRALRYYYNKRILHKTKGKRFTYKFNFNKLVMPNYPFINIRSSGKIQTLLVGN
A digest of the protocol: as §1

The target in test [11] is T8, ELK1 (Homo sapiens, UniProt P19419 1-428).
T8 sequence: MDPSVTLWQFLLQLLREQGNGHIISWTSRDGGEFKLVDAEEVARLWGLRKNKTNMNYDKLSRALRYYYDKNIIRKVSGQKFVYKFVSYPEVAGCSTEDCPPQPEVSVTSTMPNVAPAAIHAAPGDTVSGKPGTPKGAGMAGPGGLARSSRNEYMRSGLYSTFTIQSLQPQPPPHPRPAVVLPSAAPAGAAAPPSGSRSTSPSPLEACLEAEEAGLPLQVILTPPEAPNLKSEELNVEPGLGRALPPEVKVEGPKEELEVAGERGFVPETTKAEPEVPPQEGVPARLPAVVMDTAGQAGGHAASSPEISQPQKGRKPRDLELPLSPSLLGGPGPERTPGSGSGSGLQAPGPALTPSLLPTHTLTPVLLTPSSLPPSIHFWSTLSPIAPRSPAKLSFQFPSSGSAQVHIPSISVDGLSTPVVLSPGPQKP
In outline:
as §1

In test [12] the target is ETV6 (Homo sapiens, UniProt P41212 1-452). A digest of the protocol: as §1
ETV6, sequence (P41212 whole entry): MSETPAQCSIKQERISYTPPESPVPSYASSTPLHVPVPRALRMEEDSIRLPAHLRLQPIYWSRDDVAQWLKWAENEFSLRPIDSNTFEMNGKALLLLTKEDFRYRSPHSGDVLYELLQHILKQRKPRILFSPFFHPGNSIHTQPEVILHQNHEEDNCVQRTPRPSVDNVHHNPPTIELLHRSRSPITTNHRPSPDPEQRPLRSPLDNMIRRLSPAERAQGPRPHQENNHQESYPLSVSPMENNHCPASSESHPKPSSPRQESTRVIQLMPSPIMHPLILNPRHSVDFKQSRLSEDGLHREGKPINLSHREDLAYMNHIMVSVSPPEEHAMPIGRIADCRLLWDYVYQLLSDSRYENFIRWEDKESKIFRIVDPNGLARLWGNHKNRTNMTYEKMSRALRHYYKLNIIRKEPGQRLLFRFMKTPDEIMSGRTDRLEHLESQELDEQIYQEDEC

ELF4, sequence (Q99607 whole entry): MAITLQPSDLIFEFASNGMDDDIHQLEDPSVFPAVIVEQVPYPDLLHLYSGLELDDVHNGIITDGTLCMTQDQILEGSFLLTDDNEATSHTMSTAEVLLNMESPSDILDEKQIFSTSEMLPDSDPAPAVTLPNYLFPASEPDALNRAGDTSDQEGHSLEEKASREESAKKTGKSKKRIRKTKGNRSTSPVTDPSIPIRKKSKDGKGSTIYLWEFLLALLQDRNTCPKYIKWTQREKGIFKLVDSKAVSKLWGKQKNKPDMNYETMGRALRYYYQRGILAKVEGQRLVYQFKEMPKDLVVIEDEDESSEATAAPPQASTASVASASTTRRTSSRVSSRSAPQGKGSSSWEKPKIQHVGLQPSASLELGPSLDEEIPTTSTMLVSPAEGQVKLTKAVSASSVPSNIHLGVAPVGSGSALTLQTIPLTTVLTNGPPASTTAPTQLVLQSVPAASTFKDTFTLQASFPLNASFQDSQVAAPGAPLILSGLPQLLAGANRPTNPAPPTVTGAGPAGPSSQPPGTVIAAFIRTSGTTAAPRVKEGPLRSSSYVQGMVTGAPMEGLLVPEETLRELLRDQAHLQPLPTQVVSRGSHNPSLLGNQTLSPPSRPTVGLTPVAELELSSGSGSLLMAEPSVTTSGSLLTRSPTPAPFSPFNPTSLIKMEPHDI
ELF1, sequence (P32519 whole entry): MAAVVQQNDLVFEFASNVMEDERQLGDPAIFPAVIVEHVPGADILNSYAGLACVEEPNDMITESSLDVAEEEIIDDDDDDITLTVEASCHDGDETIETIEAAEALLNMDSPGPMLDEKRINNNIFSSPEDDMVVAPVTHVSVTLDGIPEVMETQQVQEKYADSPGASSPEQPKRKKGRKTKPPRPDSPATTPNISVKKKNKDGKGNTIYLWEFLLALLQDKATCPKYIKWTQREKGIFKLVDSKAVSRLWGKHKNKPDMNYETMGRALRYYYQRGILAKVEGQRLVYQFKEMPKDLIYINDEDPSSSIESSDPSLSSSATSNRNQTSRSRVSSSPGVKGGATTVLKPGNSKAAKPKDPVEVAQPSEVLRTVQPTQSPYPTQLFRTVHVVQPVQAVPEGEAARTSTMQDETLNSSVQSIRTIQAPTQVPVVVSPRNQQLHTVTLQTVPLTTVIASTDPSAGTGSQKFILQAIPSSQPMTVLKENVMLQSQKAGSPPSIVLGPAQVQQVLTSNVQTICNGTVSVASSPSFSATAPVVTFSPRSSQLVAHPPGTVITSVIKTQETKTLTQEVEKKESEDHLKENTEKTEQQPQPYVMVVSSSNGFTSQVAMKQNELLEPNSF

In the case of GCCACC, the binding signal was 1.01 fold enrichment (6-mer frequency, TF over GST control) in test [1]; 1 fold enrichment (6-mer frequency, TF over GST control) in [2]; 1.03 fold enrichment (6-mer frequency, TF over GST control) in [3].
With ATAGAC, the binding signal in [4] is 1.04 fold enrichment (6-mer frequency, TF over GST control); in [5] it was 1.03 fold enrichment (6-mer frequency, TF over GST control); in [6], 1.02 fold enrichment (6-mer frequency, TF over GST control); in test [2], 1.01 fold enrichment (6-mer frequency, TF over GST control); in test [3], 1.02 fold enrichment (6-mer frequency, TF over GST control); in [7], 1.08 fold enrichment (6-mer frequency, TF over GST control). In addition, the binding signal in [8] is 1.01 fold enrichment (6-mer frequency, TF over GST control); in [9] it was 1.1 fold enrichment (6-mer frequency, TF over GST control); in [10], 1.02 fold enrichment (6-mer frequency, TF over GST control).
As for AACGGT, the binding signal was 1.06 fold enrichment (6-mer frequency, TF over GST control) in test [11]; 1.03 fold enrichment (6-mer frequency, TF over GST control) in test [2]; 1.05 fold enrichment (6-mer frequency, TF over GST control) in test [7]; 1.01 fold enrichment (6-mer frequency, TF over GST control) in test [12].
